Source: PubChem
This is a sample that favours compounds with a hit; in the whole collection about 6.6% have one here.
PTAP TSG101 blk: blocks PTAP/TSG101 interaction to inhibit HIV-1 budding; Potency, µM (series often up to 115 µM), for inactives: at the top dose activity change, negative = inhibition, hits mostly inhibitors; Q99816; Fluorescence polarization, FITC-PTAP peptide / Tsg101 binding; 340,000 tested, under 10 active; active = well fitted inhibition curve with a large enough effect in the main read-out, with a control signal flat, not every such curve was filed as active; inconclusive = small, poorly fitted or top-dose-only effect, or effect the other way, or a change in a side signal; inactive = no such curve, though single readings can be large or run the other way; also: % of control where 0% means no effect
Target sequence (Q99816 whole entry, looked up): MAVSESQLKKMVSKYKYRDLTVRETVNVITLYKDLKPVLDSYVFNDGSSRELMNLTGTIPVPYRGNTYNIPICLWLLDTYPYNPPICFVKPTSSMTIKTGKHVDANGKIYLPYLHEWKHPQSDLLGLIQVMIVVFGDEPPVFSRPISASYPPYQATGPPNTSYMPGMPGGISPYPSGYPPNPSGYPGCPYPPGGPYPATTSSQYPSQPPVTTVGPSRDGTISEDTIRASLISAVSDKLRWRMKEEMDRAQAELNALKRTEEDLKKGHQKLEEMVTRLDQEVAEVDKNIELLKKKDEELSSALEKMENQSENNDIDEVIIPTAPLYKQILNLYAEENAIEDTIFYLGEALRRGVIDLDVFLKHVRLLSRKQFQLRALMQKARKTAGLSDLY
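Tsg101 binding domain (10 uM final) was mixed with compound and a FITC-labeled PTAP peptide (50 nM final) in HEPES pH 7.5 buffer with NaCl, Tween 20, EDTA and TCEP; fluorescence polarization was read after 20 min at r.t.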
KB-V1 cytotox: KB-V1 MDR subline cytotoxicity | KB-V1 MDR cells viability, CellTiter-Glo, 72 h | Potency, µM (highest dose often 46.1 µM), usual class: cytotoxic | 3.4% of 400,000 active | AID 1347076; also: % is scaled to controls: 0 for no effect and ±100 for the full control effect; nearly all actives have a fitted effect of over 60% in size
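KB-V1, DMEM (no phenol red) + 10% FBS; cpd pin-transferred, titration series; 72 h, 37 degrees C; CellTiter-Glo, luminescence. Data normalized, curve-fit.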
MCF10A rereplic: induces DNA re-replication in MCF 10a normal breast cells; Potency, µM (highest dose often 46.1 µM), for the others: at the top dose activity, positive = re-replication, most hits filed as activators; 2.9% of 350,000 active; MCF 10A DNA re-replication, Hoechst nuclear intensity, 48 h; also: % of control where 0% means no effect; nearly all actives have a fitted effect of over 50% in size
KB-3-1 cytotox: kills parental KB-3-1 adenocarcinoma cells | KB-3-1 viability, CellTiter-Glo ATP luminescence, 72 h | Potency, µM (titrated, usually from 46.1 µM), most hits filed as cytotoxic | 1.4% of 400,000 active; also: % is scaled to controls: 0 for no effect and ±100 for the full control effect; nearly all actives have a fitted effect of over 60% in size
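KB-3-1 cells, DMEM (no phenol red) + 10% FBS; compound by pin transfer, 72 h, 37 °C. Readout: CellTiter-Glo luminescence after 10 min. Data normalized, curve-fitted.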
RGS4 inh: human RGS4 inhibition; P49798; Transcreener GDP fluorescence polarization, RGS4-accelerated GTP hydrolysis; Potency, µM (highest dose often 114 µM), without a hit: at the highest dose activity change, negative = inhibition, usual class: inhibitors; 0.039% of 390,000 active; AID 504845; also: % is scaled to controls: 0 for no effect and ±100 for the full control effect; nearly all actives have a fitted effect of over 75% in size
Target sequence (P49798 whole entry, looked up): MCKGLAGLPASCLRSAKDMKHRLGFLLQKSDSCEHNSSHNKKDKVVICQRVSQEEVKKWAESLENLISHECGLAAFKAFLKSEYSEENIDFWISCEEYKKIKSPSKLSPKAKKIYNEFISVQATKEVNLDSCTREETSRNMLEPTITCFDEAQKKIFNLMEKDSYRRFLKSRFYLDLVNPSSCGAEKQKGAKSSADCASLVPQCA
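MLSMR compounds (23 nl, pin-transferred) preincubated 10 min at room temperature with a 500nM (2x) first reagent, then RGS4 at 900nM (2x) plus Transcreener GDP mix added; fluorescence polarization (620/688 nm) read before and after 90 min at 30 °C.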
SW480 rereplic: DNA re-replication induction in SW480 cells | SW480 DNA re-replication, Hoechst DNA content imaging, 48 h | Potency, µM (series often up to 46.1 µM), without a hit: at the highest dose re-replication activation, usual class: activators | 1.8% of 340,000 active; also: % of control where 0% means no effect; nearly all actives have a fitted effect of over 55% in size
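DNA re-replication was detected as more nuclei of elevated Hoechst intensity after 48 hr exposure to compound (23 nL pinned per well of 250 cells).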
The depositor's hits bear a star; i = inactive; ? = inconclusive; . = not tested or not shown; [ ] = remark or other dose. Unless noted, calls follow the shape of the dose curve; as a rule, active = well fitted curve in the direction sought with a large enough effect; inconclusive = small, poorly fitted or top-dose-only effect, or another doubt; inactive = no such curve, though single readings can be large; an effect the other way counts as inactive or inconclusive. Potency is read from the fitted curve at half-maximal effect.

SMILES	PTAP TSG101 blk	KB-V1 cytotox	MCF10A rereplic	KB-3-1 cytotox	RGS4 inh	SW480 rereplic
NC(=NC1C2CC3CC(C2)CC1C3)Nc1ccc(I)cc1 (centres undefined)	.	.	.	.	i	.
CCc1ccc(CN(Cc2ccco2)C(=O)COc2ccc(Cl)cc2C)cc1	.	.	.	.	16%	.
O=C(N/N=C/c1ccc([N+](=O)[O-])cc1)c1cccc2cc[nH]c12	-1%	i	4%	i	10%[56.9 µM]	-190%
O=C(CCCCC(=O)Nc1ccccc1Cl)Nc1ccccc1Cl	-4%	i	-1%	i	-44%	2.9µM*
CC(=O)C1=C(O)C2(C)c3c(O)c(C)c(O)c(C(C)=O)c3OC2CC1=O (centres undefined)	.	16µM*	.	i	.	.
CCOc1ccc(CNC(=S)N/N=C/c2ccc(OC)c(OC)c2)cc1	1%	16µM*	-18%	i	-19%	140%
CCOC1=C2CN(S(=O)(=O)c3ccc(C)cc3)C(c3ccc(CC)cc3)CC2N(S(=O)(=O)c2ccc(C)cc2)C(c2ccc(CC)cc2)C1 (centres undefined)	.	i	.	1µM*	.	.
COc1ccc(C(=O)Nc2cccc(-c3ccc4nncn4n3)c2)cc1	-8%	i	-8%	i	-30%	1%
Cc1cc(C(=O)N/N=C2\CC(=O)CC(C)(C)C2)c(C)n1-c1ccccc1	-7%	?	21µM*	i	22%	7%
CC(=O)Nc1c(S(=O)(=O)c2ccccc2)c2nc3ccccc3nc2n1Cc1ccccc1	-3%	i	-3%	i	4%	-1%
Cc1ccc(Cl)cc1-n1c(=O)c2sc3ccccc3c2n(CC(=O)NC2CCCCC2)c1=O	.	i	.	i	14%	.
CN(C)CCCN(C(=O)CCc1ccccc1)c1nc2ccc(F)cc2s1	-2%	i	1%	i	-26%	4%
CCc1cccc(NS(=O)(=O)c2ccc3c(c2)oc(=O)n3C)c1	-9%	4.6µM*	6%	?	2%	-6%
COc1cccc(-c2cc(C(F)(F)F)nc(N3CCN(c4ccccc4)CC3)n2)c1	-2%	16µM*	?	?	-4%	-2%
CCOC(=O)C1=C(NC(=S)NC(=O)c2ccccc2)c2ccccc2CC1C(C)C (centres undefined)	-1%	?	?	?	-40%	?
CC1Cc2cc(S(=O)(=O)N(C)c3ccc(Br)cc3)ccc2N1C(=O)C1CC1 (centres undefined)	.	i	.	i	-4%	.
Nc1nc2ncc(C(=O)c3cc(Cl)cc(Cl)c3O)cc2s1	-12%	i	2%	i	-46%	13%
COc1ccccc1NC(=O)CSc1ncc2c(n1)-c1ccccc1N(Cc1ccccc1C)S2(=O)=O	.	i	.	?	-7%	.
Cc1ccc(-c2nn(CC(=O)NCc3cc(-c4nn(C)c(=O)c5ccccc45)ccc3C)c(=O)c3ccccc23)cc1	-1%	7.3µM*	9.2µM*	23µM*	24%	6.5µM*
CCOc1ccc(CC(=O)Nc2nnc3n2CCS3)cc1	.	?	.	i	19%	.
CC(C)C(=O)c1cn(CC(=O)N2CCCc3ccccc32)c2ccccc12	-5%	5.2µM*	19%	i	4%	4%
Cn1c(-c2ccc3c(c2)OCO3)cnc1N	-2%	?	?	i	-10%	-1%
O=[N+]([O-])c1ccc(-c2nc(-c3ccncc3)no2)cc1	-2%	18µM*	-9%	i	11%	2%
COc1ccc(CN2CCN(Cc3ccc(C(F)(F)F)cc3)CC2)c(OC)c1	-1%	i	3%	i	-14%	16µM*
Nc1cc(=O)[nH]c(SCc2ccccc2Cl)n1	0%	i	-2%	i	12%	-3%
SMILES	PTAP TSG101 blk	KB-V1 cytotox	MCF10A rereplic	KB-3-1 cytotox	RGS4 inh	SW480 rereplic
NNC(=O)c1ccc(Cn2cccn2)o1	3%	i	?	i	-1%	2.3µM*
Fc1ccc(-n2nnnc2-c2cnc(-c3cccs3)nc2C(F)(F)F)cc1	-11%	23µM*	15µM*	?	-37%	?
CNC(=O)C1C(=S)NC(N)=C(C#N)C1c1ccccc1 (centres undefined)	-6%	i	?	i	?	3.3µM*
COc1cccc(Oc2nc(-c3ccncc3)nc3ccccc23)c1	-3%	?	18µM*	?	-7%	-6%[9.22 µM]
Cc1ccccc1/C=N/Nc1ncnc2nc[nH]c12	-6%	i	0%	i	15%	18µM*
CCc1ccc(N2C(=O)CN(Cc3cc(OC)c(OC)c(OC)c3)C2=S)cc1	1%	7.3µM*	-15%	i	-21%	-72%
Cc1nc(N2CCC(C)CC2)c2oc3ccccc3c2n1	-4%	21µM*	?	?	-30%	-14%[9.22 µM]
CCN(Cc1ccc(OC)c(F)c1)C(C)C(=O)Nc1ccc(S(=O)(=O)N2CCCC2)cc1 (centres undefined)	-2%	i	-3%	i	-15%	-13%
O=C(O)Cc1c[nH]c2ccccc12	2%	i	3%	i	16%	26%
CC(Cn1cnc2ccccc21)C(=O)O (centres undefined)	-4%	i	0%	i	15%	1%
COC(=O)c1c(NC(=O)/C=C/C(=O)O)sc(Cc2ccccc2)c1C	-2%	?	15µM*	?	4%	?
Cc1ccc(CC(=O)Nc2nncs2)cc1	-5%	i	-1%	i	11%	-17%
COc1cccc(-n2nnnc2SCC(=O)Nc2nc3c(s2)CCCC3)c1	-6%	i	?	i	-17%	1%
COC(=O)c1ccc(OCC2c3cc(OC)c(OC)cc3CCN2C(=O)c2ccc(OC)cc2)cc1 (centres undefined)	.	i	.	i	4%	.
c1ccc(N2CCN(c3ncnc4c3oc3ccccc34)CC2)cc1	-1%	16µM*	3%	i	-20%	-3%
CCNCCCNCCCCNCCCNCC	.	.	.	.	i	.
c1ccc2oc(-c3[nH]ncc3CN3CCC(N4CCSCC4)CC3)cc2c1	-3%	i	23µM*	i	-3%[11.4 µM]	-6%
CC(/C=N/n1c(-c2cccnc2)n[nH]c1=S)=C\c1ccccc1	-7%	16µM*	12%	i	?	-10%
COc1ccc(Cn2c(=N)c(C(=O)NCC3CCCO3)cc3c(=O)n4ccccc4nc32)cc1 (centres undefined)	-3%	i	15µM*	i	5%	?
CC(=O)C1=C(C)NC(SCC(=O)Nc2nccs2)=C(C#N)C1c1ccccc1Cl (centres undefined)	0%	i	1.8µM*	i	-18%	6.5µM*
COc1ccc(NC(=O)CC2CCCCC2)cc1OC	-6%	i	5.8µM*	i	3%	7.3µM*
N#C/C(=C/c1cccc(C(F)(F)F)c1)c1nc(CCN2C(=O)c3ccccc3C2=O)cs1	0%	21µM*	6%	i	-21%	-4%
